This is a sample that favours compounds with a hit; in the whole collection about 5.4% have one here.
RORg inh = ROR gamma (mouse) transcription inhibition. Potency, µM (highest dose often 53.6 µM), hits mostly inhibitors. AID 2551. 310,000 tested, 5.4% active. Drosophila S2 Gal4-RORgamma UAS-luciferase reporter, 20 h. P51450; also: nearly all actives have a fitted effect of over 60% in size
Target sequence (P51450 whole entry, looked up, the tested form may be a part): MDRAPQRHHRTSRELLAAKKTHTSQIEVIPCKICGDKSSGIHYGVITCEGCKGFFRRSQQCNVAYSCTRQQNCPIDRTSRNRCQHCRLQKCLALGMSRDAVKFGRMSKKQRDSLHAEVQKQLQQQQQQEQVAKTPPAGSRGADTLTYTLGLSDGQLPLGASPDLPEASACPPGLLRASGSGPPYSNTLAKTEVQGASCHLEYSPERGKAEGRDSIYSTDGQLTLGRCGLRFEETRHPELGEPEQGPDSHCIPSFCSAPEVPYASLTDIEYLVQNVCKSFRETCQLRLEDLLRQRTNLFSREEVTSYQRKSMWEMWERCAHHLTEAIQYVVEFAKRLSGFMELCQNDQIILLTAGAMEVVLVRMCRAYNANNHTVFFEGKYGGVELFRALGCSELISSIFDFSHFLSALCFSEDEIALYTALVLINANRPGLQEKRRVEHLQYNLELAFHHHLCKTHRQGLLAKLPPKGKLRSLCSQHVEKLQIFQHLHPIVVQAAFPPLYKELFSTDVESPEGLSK
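Drosophila S2 cells stably expressing Gal4-DBD/mouse RORγ fusion under metallothionein promoter plus UAS-luciferase; compound 1 h, then 700 uM CuSO4 induction for 20 h at ambient temperature; inhibition read as reduced luminescence.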
VP16 counter = inhibits Gal4-VP16 luciferase reporter, ROR gamma counter-screen | Drosophila S2 Gal4-VP16 UAS-luciferase, luminescence, 20 h | Potency, µM (titrated, usually from 53.6 µM), hits mostly inhibitors | 310,000 tested, 3.5% active;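 also: Gal4-VP16 expression switched on by copper sulfate through the metallothionein promoter; nearly all actives have a fitted effect of over 50% in size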
p53 reactivator = re-activators of mutant p53 | H1299 p53-A138V BP100-luciferase reporter, luminescence, 24 h | 320,000 tested, 0.063% active | Potency, µM (series often up to 92.2 µM), most hits filed as activators; also: nearly all actives have a fitted effect of over 45% in size
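H1299 (p53-null), stable ts p53-A138V + BP100-Luc; 1000 cells/well, Opti-MEM/10% FBS; cpd 4 pt, 1:5; 24 h, 37 deg C, 5% CO2; detection reagent 10 min RT; luminescence.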
Six1-Eya2 inh = Six1/Eya2 interaction inhibition; Q15475+O00167; AlphaScreen GST-Six1/His-Eya2 binding, biochemical; hits give low values; activity change, % (test concentration not listed); 360,000 tested, 0.56% active; AID 651725; in the data active = activity change below about -65%; inconclusive = mostly about -30% to -63%
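Homogeneous AlphaScreen proximity assay pairing GST-Six1 with His-tagged Eya2 (added as 5X mix: 250 nM and 500 nM) in 50 mM Tris pH 8.0, 300 mM NaCl, 1 mM TCEP. Glutathione donor and nickel acceptor beads; 1 h, 37 °C, dark.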
CtBP-E1A inh = CtBP/E1A binding inhibition; activity change, % (test concentration not listed); 340,000 tested, 0.49% active; AlphaScreen GST-E1A/His-CtBP binding, 1536-well; hits give low values; in the data active = activity change below about -65%; inconclusive = mostly about -30% to -63%
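Steps: dispense buffer (Tris pH 8.0, NaCl 300 mM, TCEP 1 mM, BSA, Tween 20); add 5X protein mix (GST-E1A, His-CtBP, 125 nM each); pin 23 nL compound; 2 h at 37 °C, dark; add 5X beads (50 ug/mL); 1 h; read.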
A number is an active result; n = inactive; u = inconclusive; x = no result given; [ ] = dose if it differs, or a comment. Unless noted, calls follow the shape of the dose curve; as a rule, active = well fitted curve in the direction sought with a large enough effect; inconclusive = small, poorly fitted or top-dose-only effect, or another doubt; inactive = no such curve, though single readings can be large; an effect the other way counts as inactive or inconclusive.

SMILES | RORg inh | VP16 counter | p53 reactivator | Six1-Eya2 inh | CtBP-E1A inh
CCN(C(C)=O)c1cnc(C=NNC(N)=S)c2ccccc12 | x | x | x | -90.5 | u
CC1(C)Oc2ccc(C#N)cc2[C@H](N2CCCC2=O)[C@H]1O | n | n | x | x | x
CCC(=O)Nc1ccc(NC(=S)NC(=O)/C=C/c2ccccc2)cc1 | 13µM | u | n | n | n
C=CCNC(=S)NC(=O)c1ccc(C)c(Br)c1 | u | u | n | n | n
Cc1ccc(S(=O)(=O)N(C)C)cc1NC(=O)Cn1c(CN2CCOCC2)nc2ccccc2c1=O | n | n | n | n | n
Cc1ccc(C)c(-n2c(-c3cccnc3)n[nH]c2=S)c1 | 10µM | n[10 µM] | n | n | n
CC1CCN(CCNC(=O)c2ccc3c(=O)n(Cc4ccc(Cl)cc4)c(=S)[nH]c3c2)CC1 | 11.2µM | u | n | n | x
O=Cc1ccc2c(c1)OCCOCCOCCOCCO2 | x | x | x | n | n
CCCNc1ncnc2c1cnn2C1CCCCO1 (configuration not stated) | x | x | x | n | n
COc1cc(/C=N/Nc2ccc(C(F)(F)F)cn2)ccc1O | n | n | n | n | x
Cn1c(=O)c2c(nc(C(O)c3ccccc3)n2C)n(C)c1=O (configuration not stated) | x | x | x | n | n
C/C(=N/Nc1nc(-c2ccccc2F)nc2ccccc12)c1ccccc1O | 3.16µM | 7.94µM | n | n | n
CCCCN(C(=O)c1ccc2c(c1)OCO2)c1ccccc1 | n | n | n | n | n
COc1ccc(CCN(C)C(=O)C2CCN(C(=O)Nc3ccccc3)CC2)cc1OC | x | x | n | n | n
O=C(NCc1ccccc1)[C@@H]1CCCN1C(=O)[C@@H]1CCCN1C(=O)c1cccc2ccccc12 | x | x | x | n | n
O=C(COC(=O)/C=C/c1cccc(F)c1)Nc1cccc(S(=O)(=O)NC2=NCCCCC2)c1 | x | x | n | n | u
Cn1cccc1-c1cc(C(=O)N/N=C/C=C/c2ccccc2)[nH]n1 | 5µM | u | n | n | n
N[C@@](C(=O)O)(c1ccc(P(=O)(O)O)cc1)C1CC1 | n | n | x | x | x
Cc1ccc(OCCCC(=O)Nc2nc3ccccc3[nH]2)cc1 | 6.31µM | n | n | n | n
Cn1ncc([N+](=O)[O-])c1C(=O)Nc1nc2ccccc2n1CCN1CCCCC1 | 3.55µM | u | n | n | u
COc1cccc(NC(=S)NCc2cccnc2)c1 | n | n | n | n | n
Clc1ccccc1/C=N/NC1=Nc2cccc3cccc1c23 | 0.282µM | u | n | n | n
CCc1c(C)sc(NC(=S)Nc2cccnc2)c1C(=O)OC | 3.5µM | 6.3µM | n | n | n
COc1ccc(/C=C/C(=O)NC(=S)NNC(=O)c2c(-c3ccccc3)noc2C)cc1 | 3.2µM | 5µM | n | n | n
Cc1ccc(NC(=S)N2CCC(c3nc4ccccc4s3)CC2)cc1C | 4.5µM | 11µM | n | n | n
SMILES | RORg inh | VP16 counter | p53 reactivator | Six1-Eya2 inh | CtBP-E1A inh
Cc1cccn2cc(-c3ccc(Cl)cc3)nc12 | 5.6µM | u | n | n | x
CC(=O)N1N=C2c3ccccc3CCC2C1c1ccc(F)cc1 (configuration not stated) | n | n | n | n | n
CCN(CCCNc1cc2c(c(N)c1S(=O)(=O)O)C(=O)c1ccccc1C2=O)c1ccccc1 | x | x | x | -65 | n
CC1CCCCN1S(=O)(=O)c1ccc(C(=O)Nc2nnc(C3CC3)o2)cc1 (configuration not stated) | 0.13µM | 0.32µM | n | n | u
O=C(CNc1cccc2ccccc12)N/N=C/c1ccc(OC(=O)/C=C/c2ccco2)cc1 | n | n | n | u | -79
Cc1ccc(CNC(=O)C(NS(=O)(=O)c2cccc3nsnc23)C(C)C)cc1 (configuration not stated) | n | n | n | n | n
Clc1ccc2ccc3cccnc3c2n1 | 13µM | u | n | n | x
CCC(C)c1ccc(O)c(NC(=S)NC(=O)c2cccnc2)c1 (configuration not stated) | 0.562µM | 1.26µM | n | n | n
O=C(Nc1nc2cc3c(cc2s1)OCCO3)c1ccco1 | 2.51µM | 6.31µM | n | n | n
O=[N+]([O-])c1ccc(/C=N/Nc2ncc(-c3ccccc3)cn2)cc1 | n | n | n | n | x
CSC(=N)N | n | n | x | x | x
Cc1cccc(CN2[C@H](COC(=O)Nc3ccccc3)C=CS2(=O)=O)c1 | x | x | x | n | n
CCOc1ccc(C(=O)OCC(=O)Nc2ccc(SC(F)F)cc2)cc1OCC | n | n | n | n | n
O=C(Nc1ccc(Oc2ccc(NC(=O)Nc3ccc([N+](=O)[O-])cc3)cc2)cc1)Nc1ccc([N+](=O)[O-])cc1 | n | n | n | n | n
COc1ccccc1/C=N/NC(=S)NCc1ccco1 | 2µM | 11µM | n | n | n
COc1cc(/C=N/n2c(COc3ccccc3)n[nH]c2=S)cc(Br)c1O | n | n | n | n | n
O=C(COC(=O)Cn1cnc2ccccc21)Nc1cc2c(cc1Cl)C(=O)c1ccccc1C2=O | 2.8µM | u | n | u | x
Cn1c(N)c(C(C[N+](=O)[O-])c2c(F)cccc2Cl)c(=O)n(C)c1=O (configuration not stated) | u | u | n | n | n
Cc1nc(C)c(-c2csc(Nc3ccc(O)c(C(=O)O)c3)n2)s1 | u | n | u | -71 | n
Cn1c(=N)n(CC(=O)C(C)(C)C)c2ccccc21 | 11µM | u | n | n | n
Cc1cccc(/C=N/NC(=O)c2ccncc2)n1 | n | n | n | u | x
COC(=O)c1ccc2c(=O)n(CCN3CCOCC3)c(SCC(=O)NCc3ccccc3)nc2c1 | n | n | n | n | n
O=C1OCCC1Sc1nnc(-c2ccc3c(c2)OCO3)o1 (configuration not stated) | 10µM | u | n | n | n
CN(Cc1ccccc1)C(=S)NC(=O)c1ccccc1 | 1µM | 2.82µM | n | n | n
Cc1ccccc1NS(=O)(=O)c1cc(C(=O)Nc2ccccc2-c2ccccc2)ccc1Cl | u | n | n | n | n
SMILES | RORg inh | VP16 counter | p53 reactivator | Six1-Eya2 inh | CtBP-E1A inh
O=c1cc(-c2cccc(F)c2)[nH]c2cc(F)ccc12 | n | n | x | x | x
CC(=O)NC(CC(=O)Nc1nc(-c2ccc(N(C)S(C)(=O)=O)cc2)cs1)c1ccccc1 (configuration not stated) | n | 11µM | n | n | n
CCCCCCCCCCCCCCC[C@H](O)[C@@H](N)CO | n | n | x | x | x
Clc1ccc(/C=N/Nc2ncnc3ccccc23)cc1Cl | 1.4µM | 3.5µM | u | n | n
Cc1nc(-c2ccc(NC(=O)c3ccco3)cc2)cs1 | 3.5µM | 4.5µM | n | n | n
CO[C@H]1CN(C)C(=O)c2ccc(NC(=O)C3CCC3)cc2OC[C@H](C)N(Cc2ccc(F)cc2)C[C@@H]1C | x | x | x | n | n
Cc1sc(NC(=O)CSC2=NCCS2)nc1-c1ccccc1 | n | n | n | n | n
Cc1ccc(Cn2c(C3CCCN3c3nc(C)cs3)nc3cc(C(F)(F)F)ccc32)cc1 (configuration not stated) | 3.55µM | u | x | n | n
COc1ccc(C(=O)Nc2nnc(SCC(=O)NCc3ccco3)s2)c(OC)c1 | 11µM | 10µM | n | n | n

Assay outcomes from PubChem BioAssay.
